Paper PMC4552634, “A New Set of Chemical Starting Points with Plasmodium falciparum Transmission-Blocking Potential for Antimalarial Drug Discovery” (PLoS ONE, 2015)
The campaign covered roughly 13,000 compounds. About 3,200 (25%) showed an effect of 50% or more. Some of the results follow.

system: P. falciparum stage V gametocytes; parameters: BacTiter-Glo ATP luminescence viability of purified stage V gametocytes in 384-well plates, per cent inhibition versus DMSO; details: 48 h, 5 µM; inhibitor

SMILES	% Inhibition [%]
N#Cc1c(F)cc(N2CCC(NCC[C@H](N)Cc3ccc(F)c(F)c3)CC2)cc1F [TCMDC-132121]	103.9
Cc1cc(C(=O)Nc2ccc3c(c2)CCN3C2CCN(Cc3cc(F)cc(F)c3F)C2)no1 (stereo not shown) [TCMDC-135083]	0.2789
CCCCN1CCCC[C@H]1[C@@H](O)c1ccnc2ccc(OCC)cc12 [TCMDC-132037]	-41.99
COc1cc2nc(NCCN3CCOCC3)n3nc(-c4ccccc4)nc3c2cc1OC [TCMDC-124407]	-12.35
CN1CCCN(Cc2cccc(-c3cccc(NC(=O)c4cccc(C#N)c4)c3)c2)CC1 [TCMDC-132661]	20.56
COC(=O)c1ccc2nc(-c3cc(-c4cccc(-c5ccccc5)c4)cnc3N)[nH]c2c1 [TCMDC-135320]	-16.97
Cc1cc2nc(NC3=NC4(c5ccccn5)N=C(Nc5nc6cc(C)c(C)cc6[nH]5)NC4(c4ccccn4)N3)[nH]c2cc1C (stereo not shown) [TCMDC-139105]	-75.39
O=C(Nc1ccc(C(F)(F)F)cc1)NC1CCN(c2ccnc3cc(Cl)ccc23)CC1 [TCMDC-133568]	-13.61
CC(Cc1ccc(CN(CC(N)=O)Cc2ccc(CC(C)NCCc3cccc(Cl)c3)cc2)cc1)NCCc1cccc(Cl)c1 (stereo not drawn) [TCMDC-139804]	113.4
CC(C)(C)c1ccc(NC(=O)c2cccc(CN3CCCN(Cc4ccc(F)cc4)CC3)c2)cc1 [TCMDC-135985]	-30.03
CCCCN(Cc1cccc(C(F)(F)F)c1Cl)c1ccc(C(O)(C(F)(F)F)C(F)(F)F)cc1 [TCMDC-135213]	-4.716
CC(C(=O)N1CCCC1)N1CCN(S(=O)(=O)c2ccc(C(C)(C)C)cc2)CC1 (stereo not shown) [TCMDC-125011]	54.13
CC(=O)Nc1ccc2[nH]cc(C3CCN(CCC4CCN(C(=O)/C=C/c5ccc(Cl)c(Cl)c5)CC4)CC3)c2n1 [TCMDC-140113]	-31.57
O=C(/C=C/c1ccc(F)cc1)NC1CCC(CCN2CCCN(c3ccc(C(F)(F)F)cn3)CC2)CC1 (stereo not shown) [TCMDC-139724]	-25.55
Nc1nccc(-c2ccc3c(/C=C/c4ccccc4)cnc(N)c3c2)n1 [TCMDC-136382]	-22.89
COc1ccc(CN(C)C(=O)CCNS(=O)(=O)c2ccc3c(c2)OCCCO3)cc1F [TCMDC-125302]	27.77
CNC(=O)c1ccc2[nH]cc(C3CCN(CC4CCN(C(=O)/C=C/c5ccc(Cl)c(Cl)c5)CC4)CC3)c2c1 [TCMDC-139980]	-32.3
CCN(CCCN1CCCCC1)c1cc(C)nc(Nc2ccc(Cl)cc2)n1 [TCMDC-137488]	-3.889
NC1CCN(CCc2ccc(NS(=O)(=O)c3cccc4ccccc34)cc2)CC1 [TCMDC-134084]	55.68
Cc1cccc2nc(-c3ccc(-c4ccc(CNCC5CCCO5)cc4)s3)[nH]c12.O=C(O)C(F)(F)F (stereo not shown) [TCMDC-133101]	42.96
Cc1ncsc1CCN1C(=O)CC2(C1=O)C(=O)N(Cc1ccccc1)c1ccc(Cl)cc12 (stereo not drawn) [TCMDC-136701]	2.069
CCC(Cc1ccccc1)c1cc(O)c(Cc2ccc(-c3ccccc3)cc2)c(=O)o1 (stereo not shown) [TCMDC-140730]	-3.123
NCc1ccc(-c2cccc(CNC3CCN(Cc4ccccc4)CC3)c2)cc1 [TCMDC-140478]	84.33

SMILES	% Inhibition [%]
Cc1ccc(NC(=O)Nc2ccc(I)c(OCCN(C)C)c2)cc1Cl [TCMDC-139122]	-20.44
CCC(O)c1ccc(Br)cc1NC(=O)c1cccc(Cl)c1 (stereo not shown) [TCMDC-125394]	16.03
c1ccc(-c2cc(NCc3cccc4ccccc34)c3[nH]ncc3n2)cc1 [TCMDC-139455]	76.18
O=C(Nc1ccc(Cl)cc1)Nc1cccc(-c2ccc(-c3nc4ccc(F)cc4[nH]3)cc2)c1 [TCMDC-133183]	78.47
CCN(CC)/C(=N/C(=N)Nc1ccc(C)cc1)NCCCCCCN/C(=N\C(=N)Nc1ccc(C)cc1)N(CC)CC [TCMDC-131810]	116.5
COc1cccc(Nc2nccc(NCC(O)c3cccc(C(F)(F)F)c3)n2)c1 (stereo not shown) [TCMDC-136584]	27.05
COc1ccc(-c2ccc(NC(=O)c3ccc(Cl)cc3)cc2)cc1CN1CCCN(C)CC1 [TCMDC-132510]	104.3
CCCN(CCC)CCCNc1ccc(C(=O)Nc2ccc(C(C)C)cc2)cc1[N+](=O)[O-] [TCMDC-125688]	90.5
CCCNc1nc(NCc2c(C)cccc2C)nc(NC(C)(C)C)n1 [TCMDC-133383]	61.71
COc1ccc2nccc([C@@H](O)CN3CCC(NCc4ccc5c(c4)sc(=O)n5C)CC3)c2c1 [TCMDC-141149]	-6.737
CCCCCCOc1ccccc1C(=O)NCCOc1ccc(Cl)cc1 [TCMDC-124012]	-9.249
CN(C)CCc1c[nH]c2ccc(C(=O)Nc3ccc(-c4ccncc4)cc3)cc12 [TCMDC-132057]	19.3
O=C(CNC1=NCCN1)Nc1ccc(NC(=O)Nc2ccc(NC(=O)CNC3=NCCN3)cc2)cc1 [TCMDC-137202]	4.446
CC(=O)Nc1ccc(S(=O)(=O)N(Cc2cccc(Oc3ccccc3)c2)C2CCN(C/C=C(\C)CCC=C(C)C)CC2)cc1 [TCMDC-139619]	47.01
CCOC(=O)c1c[nH]c2c(sc3cc(OC)ccc32)c1=O [TCMDC-137190]	2.888
Cc1ccc(Nc2ccnc(Nc3ccc4c(c3)CS(=O)(=O)C4)n2)cc1O [TCMDC-138484]	-40.59
Cc1ccc(NCc2cccc(F)c2)cc1S(=O)(=O)N[C@@H]1CCN(C#N)C1 [TCMDC-134125]	-7.553
Oc1ccc(CCNc2nc(N/N=C/c3ccc(Cl)cc3)nc(N3CCNCC3)n2)cc1 [TCMDC-138543]	-10.01
CN1CCC(Oc2ccc(CN3CC[C@H](NC(=O)c4ccc(Cl)c(Cl)c4)C3)c3ccccc23)C1 (stereo partly shown) [TCMDC-140271]	51.75
CCc1ccc(NC(=O)c2ccc(CN3CCCN(Cc4cccs4)CC3)cc2)cc1 [TCMDC-136447]	-19.53
CO/C(=C\C=C\c1cc2cc(Cl)c(Cl)cc2[nH]1)C(=O)NC1CCN(CCCc2ccccc2)CC1 [TCMDC-139657]	70.65
CC1(C)C(N(O)C(=O)Nc2ccc(Cl)c(Cl)c2)N(c2ccc(Cl)c(Cl)c2)C(=O)N1CCc1ccccc1 (stereo not drawn) [TCMDC-125555]	-2.423
Cc1noc(C)c1-c1ccc2c(Nc3nccc4ccccc34)c(C(N)=O)cnc2c1 [TCMDC-136456]	97

SMILES	% Inhibition [%]
CCOC(=O)NOC(C(=O)O)c1ccccc1 (stereo not drawn) [TCMDC-131406]	-4.765
O=C(/C=C/c1ccc(O)cc1)NC1CCC(CN2CCC(c3c[nH]c4ccccc34)CC2)CC1 (stereo not shown) [TCMDC-139719]	17.65
COc1ccc(CCNCCCCCCNCCCc2ccc(Cl)cc2)cc1OC [TCMDC-131280]	105.1
COc1ccc(NCc2cccc(-c3cccc(CNCCc4ccccc4)c3)c2)cc1 [TCMDC-140485]	-4.016
Cc1ccc(CNC(=O)[C@H](Cc2ccccc2)Nc2cc(C)nc(NCc3ccccc3C)n2)cc1 [TCMDC-134905]	48.7
O=C(/C=C/c1ccc(Cl)c(Cl)c1)NCCCCCN1CCC(NC(=O)Nc2ccccc2F)CC1 [TCMDC-139386]	-2.666
NC(=O)C1CCN(Cc2ccc(-c3ccc(-c4nc5cc(F)ccc5[nH]4)cc3)cc2)CC1.O=C(O)C(F)(F)F [TCMDC-132693]	4.411
Cc1cccc2[nH]c(-c3ccc(-c4cccc(NC(=O)Nc5ccccc5)c4)cc3)nc12 [TCMDC-133155]	0.6364
Cc1cccc2[nH]c(-c3cccc(-c4ccc(NC(=O)C(C)CN5CCOCC5)cc4)c3)nc12 (stereo not drawn) [TCMDC-137138]	85.59
Nc1cc(-c2cccc(Cl)c2)nn1-c1ccnc2cc(Cl)ccc12 [TCMDC-134027]	-29.85
CCCCCOc1ccc(C(O)C(CCC(CN2CCCCCC2)C(O)c2ccc(OCCCCC)cc2)CN2CCCCCC2)cc1 (stereo not shown) [TCMDC-124174]	105.7
N#Cc1cccc(NC(=O)c2cccc(S(=O)(=O)NC3CCN(CC4CCCCC4)C3)c2)c1 (stereo not shown) [TCMDC-132508]	83.68
Cc1[nH]cc(Br)c(=O)c1-c1ccc(Oc2ccccc2)cc1 [TCMDC-136196]	35.13
CCN(CC)/C(=N/C(=N)NCc1ccc(Cl)cc1Cl)NCCCCCCN/C(=N\C(=N)NCc1ccc(Cl)cc1Cl)N(CC)CC [TCMDC-131819]	120
CN1CCN(c2cc3c(cc2Cl)CCN3C(=O)Cc2ccc(Cl)c(NC(=O)Nc3cccc(C#N)c3)c2)CC1 [TCMDC-139474]	3.911
CCCc1cc(N2CCC(N(CC)CC)C2)nc(Nc2ccc(OC)cc2)n1 (stereo not shown) [TCMDC-132388]	-68.85
Cc1[nH]c2ccccc2c1C1=CCN(CCN2CCOc3c(Br)cccc3C2=O)CC1 [TCMDC-140965]	-7.337
CN1CCCN(Cc2cccc(-c3ccc(NC(=O)c4cccc(C#N)c4)cc3)c2)CC1 [TCMDC-132673]	15.02
Cc1cccc(CN2CCCN(Cc3ccc(C(=O)Nc4ccc(C)c(F)c4)cc3)CC2)c1 [TCMDC-136396]	-4.425
COc1cccc(C(=O)C2CC2CN(C)CC(O)c2cc(C)c(OC)cc2C)c1 (stereo not drawn) [TCMDC-136802]	18.93
COc1ccc(CNCc2cccc(-c3cccc(-c4nc5cccc(C)c5[nH]4)c3)c2)cc1.O=C(O)C(F)(F)F [TCMDC-132732]	-64.2
